Here are results for 51 molecules from ChEMBL document CHEMBL3988442, “University of Dundee, Small-Polar-MMV Screening Library” (2021).

About 13,000 (27%) of roughly 48,000 compounds showed an effect of 50% or more. The list shows a part of the results.

The test deals with Wolbachia pipientis. Nature of the test: Anti-Wolbachia Cell-Based Screen. Format: functional. Details: scale not given: in the data most compounds retested in dose-response had high values. Particulars: 5 µM.
Take `CNC(=O)c1cc(NC(=O)NC(C)CCc2cccn2C)ccc1F` (stereo unspecified): the “Percent Effect” value is reported as 0.1416%. As to `CN(C)CC(=O)N1CCC2(CCc3cc(-c4cccnc4)ccc32)CC1.O=C(O)C(F)(F)F.O=C(O)C(F)(F)F`, the “Percent Effect” value is given as 1.059%. As to `N#Cc1cccnc1N1CCCN(C(=O)CCn2cncn2)CC1`, the “Percent Effect” value turned out to be 103.6%.

For the molecule `CC(C)Nc1nc2c(c(N(C)C)n1)CCN(C(=O)c1cc[nH]n1)CC2`, the “Percent Effect” value was -2.807%. Consider `COc1c(CNC2CCN(c3ncccn3)CC2)c(C)nn1C`, for which the “Percent Effect” value was 109.2%. Then `CN(C(=O)CN1CCCc2cc(F)cc(F)c21)c1ccccc1`, with -11.45%; and `CC(C)(C)c1cc(C(=O)NCCn2nc3ccccn3c2=O)[nH]n1`, with 15.5%; and `O=C(NCCN1CCOCC1)NCc1ncc(-c2ccccc2)o1`, with 4.39%. Then `Cc1nc(N)cc(C2CN(C(=O)c3ccn(C)n3)CCO2)n1` (stereo unspecified), with -11.99%. Then `CS(=O)(=O)N1CCCC(C(=O)Nc2cnn(Cc3ccc(F)cc3)c2)C1` (stereo unspecified), with 99.84%. Take `O=C(NCC1CC1)C1CCC2(CN(C(=O)c3ccno3)C2)O1` (stereo unspecified): the “Percent Effect” value is given as -9.78%. For the molecule `CN(Cc1ccon1)c1nc(-c2ccccn2)nc2c1CCNCC2`, the “Percent Effect” value is on record as -7.259%. As for `CCN1CCCC1CNC(=O)CCc1cccs1` (stereo unspecified), the “Percent Effect” value was -0.4602%. Turning to `COc1cc(CNCc2c(C)nn(C)c2N(C)C)ccc1C`, the “Percent Effect” value is given as 5.351%. For the molecule `CCC(C(=O)NCc1cccnc1)N(c1cccc(C)c1)S(C)(=O)=O` (stereo unspecified), the “Percent Effect” value is on record as -6.23%. Then `CC(Cn1ccnc1)NC1CCN(Cc2cccc(O)c2)CC1` (stereo unspecified), with -6.042%. With `Cc1cc(N[C@H]2CCCC[C@@H]2O)n2nccc2n1`, the “Percent Effect” value is -46.39%.

Take `O=C(O)Cc1cccc(-n2ccnc2-c2ccc(F)c(Cl)c2)c1`: the “Percent Effect” value was found to be -0.5745%. As to `COc1cccc(CNCc2nc3ccccc3c(=O)[nH]2)c1`, the “Percent Effect” value came to 145%. With `COc1ccc(C(C)N2CCC(C(=O)N(C)C)CC2)cc1Cl` (stereo unspecified), the “Percent Effect” value worked out at 13.21%.

Take `CN([C@@H]1CCC[C@@H](n2ccnc2)[C@@H]1O)S(=O)(=O)c1cn(C)cn1`: the “Percent Effect” value is recorded as 87.13%. As to `CCNC(=O)Cc1ccc(NC(=O)NC(CC)c2ccncc2)cc1` (stereo unspecified), the “Percent Effect” value was 3.124%. Then `O=C1CC(c2ccccc2)c2cnn(C3CCCC3)c2N1` (stereo unspecified), with 5.906%; and `CC1CCCCN1c1nc2c(c(=O)[nH]1)CCN(Cc1ccccn1)C2` (stereo unspecified), with 67.76%.

Turning to `Cc1nccn1-c1cc(CNC(=O)CCNC(=O)OC(C)(C)C)ccn1`, the “Percent Effect” value is -3.866%. Take `Cc1cccc(NC(=O)N2CCC3(CCC(C(=O)N(C)C)O3)CC2)c1` (stereo unspecified): the “Percent Effect” value is recorded as 100.6%.

Turning to `CC(C)c1nnc(NC(=O)NCc2ccnc(N(C)C)c2)s1`, the “Percent Effect” value is -3.838%. As to `CC(=O)N1N=C(c2ccco2)OC1C(=O)N(C)CCc1ccccc1` (stereo unspecified), the “Percent Effect” value stood at 108.8%. On to `CN(C)CCO[C@H]1C[C@@H](O)C12CCN(c1nccc3ccccc13)CC2`, for which the “Percent Effect” value is recorded as -5.816%. To `COCCN1CCN(Cc2cccc(C(=O)N(C)C)c2)CC1C` (stereo unspecified) belongs -4.413%; to `Cc1ccc(CN(C)Cc2cc(C3CC3)[nH]n2)c(O)n1`, 7.171%. Take `Cc1noc(C2CCN(C(C)c3nc(C(C)(C)C)no3)CC2)n1` (stereo unspecified): the “Percent Effect” value came to 4.561%. Then `Cc1ncnc2c1CCN(S(=O)(=O)C1CC1)CC2`, with 105%; and `CCOCc1nnc(NCc2ccsc2)o1`, with -11.46%; and `c1cnn(Cc2nnc3n2CCCN(c2nccs2)C3)c1`, with -8.945%. Turning to `O=C(NCCN1CCNC1=O)c1cc(-c2ccc(O)cc2)n[nH]1`, the “Percent Effect” value is given as 6.287%. Consider `O=C(NCCNc1ncccn1)C1CCN(C(=O)NC2CC2)CC1`, for which the “Percent Effect” value came out at 95.19%.

In the case of `Cn1c(CO)cnc1SC(C(=O)NC1CC1)c1ccccc1` (stereo unspecified), the “Percent Effect” value stood at -13.82%.

On to `CC(=O)N1CCCC2(CCN(C(=O)c3nn(C)c4ccccc34)CC2)C1`, for which the “Percent Effect” value is reported as -40.55%. With `Cn1nccc1C1CCN(Cc2ccn(-c3ccccc3)n2)CC1`, the “Percent Effect” value was -5.293%. Consider `CCS(=O)(=O)N1CCC2(CC1)CN(C(=O)N(C)C)Cc1ccccc12`, for which the “Percent Effect” value is listed as -41.7%. `CN(C)Cc1noc2c1CN(Cc1ccsc1)CC2.O=C(O)C(F)(F)F.O=C(O)C(F)(F)F`: the “Percent Effect” value was found to be -7.7%. In the case of `COc1ccc(C)cc1CNC(=O)C1=NN(c2ccccc2)C(=O)CN1`, the “Percent Effect” value is listed as 14.16%.

As for `O=C(NC1CC1)N1C[C@@H]2CCN(C(=O)c3cscn3)[C@@H]2C1`, the “Percent Effect” value is listed as 121.3%. Then `CCC(C)C(=O)NS(=O)(=O)c1ccc(C#N)cc1C(F)(F)F` (stereo unspecified), with 121.4%; and `CCc1nsc(N2CCOC3(CCCC3)C2)n1`, with 2.616%; and `CCC[C@H]1CN(c2nccc(NCC)n2)C[C@@H]1NS(=O)(=O)N(C)C`, with 9.452%. Then `CCc1c(C)nn(CCNC(=O)c2cc(C3CC3)n[nH]2)c1C`, with 1.187%; and `Cc1cnn(CC2CCCN2CC(=O)N(C)Cc2ccco2)c1` (stereo unspecified), with -7.327%; and `Cc1nc2c(c(N(C)CC3Cc4ccccc4CN3C)n1)CCNCC2` (stereo unspecified), with -8.073%. Take `Cc1cnn(CC2CCCN2C(=O)c2csc(C3CC3)n2)c1` (stereo unspecified): the “Percent Effect” value is recorded as 86.35%.
